In PMC7819943, “Rice protein-binding microarrays: a tool to detect cis-acting elements near promoter regions in rice”:
Over roughly 68,000 sequences, “fluorescence intensity (a.u.)” has its median near 9,100; the highest 2% begin near 16,000. The entries come from a sample that favours the highest values as a whole.

target: OsWRKY34 (Oryza sativa, UniProt Q0JBA9 1-250); assay: protein-binding microarray (RPBM); PBS, 2% BSA, 51.3 ng/ul salmon testes DNA, 50 uM zinc acetate, 200 nM TF, 25 C, 1 h; high values mean tight binding; settings: protein: recombinant; tags: N-terminal polyhistidine and DsRed monomer fusion (pET32a); label: CyDye5-dUTP incorporated in the synthesized complementary strand; 3' TTTTT single-stranded linker to array surface; dsDNA, one strand shown
Procedure, shortened: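 Transcription factors were each fused at the N-terminus to a polyhistidine tag plus DsRed and expressed in E. coli BL21-CodonPlus before Ni–NTA purification. Binding to a double-stranded custom Agilent array was carried out with 200 nM protein at 25 °C for 1 h in PBS, 2% BSA, salmon testes DNA and 50 µM zinc acetate. The binding signal is per-feature fluorescence intensity, in arbitrary units, on an Axon 4000B scanner.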

OsWRKY34, sequence (Q0JBA9 entry or part of it): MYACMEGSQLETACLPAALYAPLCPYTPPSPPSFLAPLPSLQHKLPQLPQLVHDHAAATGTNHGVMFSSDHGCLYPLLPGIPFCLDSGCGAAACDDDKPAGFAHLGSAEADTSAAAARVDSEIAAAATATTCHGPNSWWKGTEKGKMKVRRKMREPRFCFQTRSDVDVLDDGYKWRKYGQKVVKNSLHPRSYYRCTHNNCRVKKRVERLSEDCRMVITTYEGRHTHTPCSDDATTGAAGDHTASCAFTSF

Sequence	binding signal
ATCTCTTAACCTTTTTCTTATTACCAAACATGCTAACGGTCGGAGTCACCTAGTGCAG	8030 fluorescence intensity (a.u.)
GCGGAGGAGGGCGGGAGGAAGCGGGTGGCGGCGGCGGAGTCGGAGTCACCTAGTGCAG	10900 fluorescence intensity (a.u.)
TCTCTTTTCTCATTTATTCACTTGCCACATCATTTTTCATCGGAGTCACCTAGTGCAG	8900 fluorescence intensity (a.u.)
GGCGGAGCTCGGGATGTGGGAGGAGGAGGGCTATTTATTCCGGAGTCACCTAGTGCAG	14400 fluorescence intensity (a.u.)
CCAATTTCTCTCTCCACATCTCTCTGTGTTTCTTTTATTTCGGAGTCACCTAGTGCAG	9680 fluorescence intensity (a.u.)
CTATATTCGAGGGAGTCCTTGTGGACTTTTTCCTTCTTTCCGGAGTCACCTAGTGCAG	9390 fluorescence intensity (a.u.)
AGGAAAACACTTAGATGGGCCGGATTACTTATCGAAATTTCGGAGTCACCTAGTGCAG	8360 fluorescence intensity (a.u.)
GTGGGTTGGGCCAAAGAAAGGTAGGCTGAGTGGAGGGATGCGGAGTCACCTAGTGCAG	10400 fluorescence intensity (a.u.)
GTATGCATTATTATGCTGATTAATTTGGCCTGGTTATTTGCGGAGTCACCTAGTGCAG	8160 fluorescence intensity (a.u.)
ATAATAGGGTTATTCATAATATGGCAGGGTTTTTGGTTAGCGGAGTCACCTAGTGCAG	10300 fluorescence intensity (a.u.)
TTTTGACTTTCTCTTACACTGTTTGACCATTTATCTTATTCGGAGTCACCTAGTGCAG	14000 fluorescence intensity (a.u.)
ATATTCTCATTTTCAGTCTGTTGCACTAATTTTGCTATTTCGGAGTCACCTAGTGCAG	12800 fluorescence intensity (a.u.)
GCGGCTTCTTCTCGGGGTGGATTTGGTGGTGGTTTTTTTTCGGAGTCACCTAGTGCAG	21500 fluorescence intensity (a.u.)
TACTACTCCCTCCGTTTCAAAATGTTTGACACCGTTGACTCGGAGTCACCTAGTGCAG	13100 fluorescence intensity (a.u.)
TTGCATTTTTGACTGTTTGCGTTGACTCCCTCACTTCTTCCGGAGTCACCTAGTGCAG	16400 fluorescence intensity (a.u.)
TATTCTGTTGTATTATGATATTATATATATTTTTCTTCGACGGAGTCACCTAGTGCAG	8980 fluorescence intensity (a.u.)
GTTAAATTCGAGGGGTTTCTTGTAATTTCGGGGTGGATAACGGAGTCACCTAGTGCAG	16500 fluorescence intensity (a.u.)
GCGGGCGGAGGAGCTCGGGCGTGGGCGGGGAGGGCGGATCCGGAGTCACCTAGTGCAG	20800 fluorescence intensity (a.u.)
ATCATTTGTCTCGCGACGAAAACTTGCGTTGACCACCCACCGGAGTCACCTAGTGCAG	17500 fluorescence intensity (a.u.)
CAATGGAGGGGTGTTTTTTTTTCTATTTTTCTAAATAATTCGGAGTCACCTAGTGCAG	14800 fluorescence intensity (a.u.)
GGGTGTTTTCAGACGGAGAGAGGCGGCGGCGGCGGCGGGGCGGAGTCACCTAGTGCAG	18500 fluorescence intensity (a.u.)

Sequence	binding signal
CTTTGCATCTCTTCTTTTCTTTCTTTTTTTTTTCTTTTCTCGGAGTCACCTAGTGCAG	12100 fluorescence intensity (a.u.)
CTCCGTTTGTAAATATTTGACGCCGTTGACTTTTTAAAATCGGAGTCACCTAGTGCAG	22700 fluorescence intensity (a.u.)
TGCGTCCCTCTTCCTTCATTCTCCTGACGCCTAGGGCCCACGGAGTCACCTAGTGCAG	8280 fluorescence intensity (a.u.)
GTCTACTTGTTTGGTGTAATTTATTTTTTTTCTTTCGCTTCGGAGTCACCTAGTGCAG	9740 fluorescence intensity (a.u.)
ACTGCTAATTCGTCTATTTTGTACCACTTTCTCTATTTTTCGGAGTCACCTAGTGCAG	16500 fluorescence intensity (a.u.)
CACACATAAACTTTTAACTTTTTTATCACATCGTTTTAATCGGAGTCACCTAGTGCAG	8490 fluorescence intensity (a.u.)
ATCTGGTCTGCAGGTATTTTCTTTGTATTGTATATTTCTACGGAGTCACCTAGTGCAG	10000 fluorescence intensity (a.u.)
AATGTTTGGGTTCGAATTTAGTGGGTGGGTTTGGAGTTTGCGGAGTCACCTAGTGCAG	12800 fluorescence intensity (a.u.)
CTCCTTTTGCGCTGCTTCTCCTCGCCGCCACCGTGTAGCGCGGAGTCACCTAGTGCAG	8230 fluorescence intensity (a.u.)
GGGCTGGAGATGGAGATGGAGATGGAGATGGAGGGTGGGTCGGAGTCACCTAGTGCAG	8660 fluorescence intensity (a.u.)
GTCATATGGCACCATGCTTGCTCTCCACTCTTCAATCAGTCGGAGTCACCTAGTGCAG	9490 fluorescence intensity (a.u.)
GGAGAAAAAGGGGAGGGAGGGAGATGATGACGTGTAGGGGCGGAGTCACCTAGTGCAG	8550 fluorescence intensity (a.u.)
TTATCTAGATTCGTATTACTAGGATGTGTCTCGTTCAACCCGGAGTCACCTAGTGCAG	8780 fluorescence intensity (a.u.)
ATGGCGTTTGGGTTTGGCTCGGGTTGATCTGGATAAGGGACGGAGTCACCTAGTGCAG	9020 fluorescence intensity (a.u.)
TGACTTTTTCTCACATGTTTGACCATTCGTCTTATTAAAACGGAGTCACCTAGTGCAG	12500 fluorescence intensity (a.u.)
GAACTTATTTTACTGCAATTGTTTGCATCACTTATTCTAACGGAGTCACCTAGTGCAG	9570 fluorescence intensity (a.u.)
GAATCTGCTTCTCATTCTTTTTTTCTTGCTGATCATCATGCGGAGTCACCTAGTGCAG	10200 fluorescence intensity (a.u.)
GCAACTGATAGACTAACTTGTCCGGTCCTGTTTTGGAATCCGGAGTCACCTAGTGCAG	10200 fluorescence intensity (a.u.)
TCTCTCTGTGTGTGTTTGTGTCATATATGAGTTTGTGGGTCGGAGTCACCTAGTGCAG	9570 fluorescence intensity (a.u.)
CATTGACTTTTTCTCACATATTTGTCCATTCGTCTTATTACGGAGTCACCTAGTGCAG	16100 fluorescence intensity (a.u.)
TCCTTAGCTTCCTTCTGTCGACTTGTCTATTCTTTTTTTCCGGAGTCACCTAGTGCAG	17700 fluorescence intensity (a.u.)
